Compounds with a hit are over-represented: about 1.3% of the library has one in this group of screens.
HTT-AS act: activators of huntingtin-antisense promoter activity. HEK293 HTT-AS promoter firefly luciferase reporter, 24 h; response scale: percent change from vehicle, -100% = no light. 48,000 compounds, 0.24% hits. Potency, µM (top dose mostly 57.5 µM), inactives show top-dose activity change, positive = activation, most hits filed as activators. AID 1508624; also: nearly all actives have a fitted effect of over 55% in size
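Firefly luciferase readout (Dual-Glo, 10 min RT) after 24 h, 37 °C compound exposure (final up to 57.5 uM) of HEK293 reporter cells cultured 24 h beforehand; PTC124 at 50 uM final as control inhibitor; activity scaled vehicle 0%, zero RLU -100%.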
FH mod: Identification of activators of human fumarate hydratase by quantitative high-throughput screening. Fumarate hydratase, mitochondrial (Homo sapiens), P07954. FH coupled MDH/diaphorase resazurin fluorescence, 15 min. Potency, µM (top dose mostly 79.9 µM), inactives show top-dose activity change, negative = inhibition, usual class: inhibitors. 54,000 compounds, 0.22% hits. AID 1347055, 2019; also: % is scaled to controls: 0 for no effect and ±100 for the full control effect; the screen sought activators but most active calls are inhibition curves; nearly all actives have a fitted effect of over 45% in size
Target sequence (P07954 whole entry, looked up): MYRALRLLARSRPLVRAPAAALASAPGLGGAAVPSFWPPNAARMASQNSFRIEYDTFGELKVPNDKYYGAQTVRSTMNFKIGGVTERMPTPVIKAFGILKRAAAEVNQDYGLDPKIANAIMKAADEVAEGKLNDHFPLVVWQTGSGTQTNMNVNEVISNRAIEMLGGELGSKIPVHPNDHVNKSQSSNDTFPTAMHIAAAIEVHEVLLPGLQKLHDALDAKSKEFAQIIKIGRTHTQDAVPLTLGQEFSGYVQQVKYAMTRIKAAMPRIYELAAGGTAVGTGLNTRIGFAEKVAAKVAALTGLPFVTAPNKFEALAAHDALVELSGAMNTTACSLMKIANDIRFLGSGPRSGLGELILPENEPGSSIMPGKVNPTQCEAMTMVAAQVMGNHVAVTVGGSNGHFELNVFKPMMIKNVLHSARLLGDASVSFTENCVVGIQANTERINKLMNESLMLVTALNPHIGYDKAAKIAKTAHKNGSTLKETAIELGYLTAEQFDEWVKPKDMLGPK
HTT promoter inh: HTT promoter inhibition | Potency, µM (titrated, usually from 57.5 µM), for inactives: at the top dose activity change, negative = inhibition, hits mostly inhibitors | HEK293 HTT promoter firefly luciferase reporter, 24 h | AID 1508623 | 48,000 compounds, 0.93% hits; also: nearly all actives have a fitted effect of over 50% in size
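Luminescence was read after Dual-Glo reagent and a 10 min room-temperature incubation. Values were normalized to vehicle (0% activity) and zero RLU (-100% activity). Reporter HEK293 cells had been exposed to compounds (up to 57.5 uM final) for 24 h.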
An asterisk follows results filed as active; ? = inconclusive; . = not tested or not shown; [ ] = dose if it differs, or a comment. Calls follow the shape of the dose curve; as a rule, active = well fitted curve in the direction sought with a large enough effect; inconclusive = small, poorly fitted or top-dose-only effect, or another doubt; inactive = no such curve, though single readings can be large; an effect the other way counts as inactive or inconclusive. Potency is read from the fitted curve at half-maximal effect.

SMILES | HTT-AS act | FH mod | HTT promoter inh
COc1ccc(NS(=O)(=O)c2cc(Br)cc3c2N(C(=O)C2CC2)CC3)cc1OC | -43.9% | 4.0% | 5.62µM*
CC(C)(C)c1cc(C(C)(C)C)c2oc(=O)c(-c3nc4ccccc4[nH]3)cc2c1 | -15.6% | 2.3% | -20.2%
CC/C=C\C(O)C(O)C1=C(C)C(=O)C2(O1)C(=O)NC(OC)(C(=O)c1ccccc1)C2O (stereo unspecified) | . | -0.2%[53.3 µM] | .
Cc1nc2ccc(Oc3ccc(F)cc3)cc2c(=O)n1C[C@H]1CCCN(C(C)C)C1 | . | -2.0% | .
CC(=O)O[C@H]1C[C@@H]2[C@]3(CC[C@]4(C)[C@@H](C5(C)CCC(C(C)(C)O)O5)[C@@H](O)C[C@@]24C)C[C@@]32CC[C@H](O[C@@H]3OC[C@@H](O)[C@H](O)[C@H]3O)C(C)(C)[C@H]12 (stereo partly specified) | . | -14.3%[20.6 µM] | .
COc1ccc(-c2nc(CSCC(=O)N3CCN(c4cc(Cl)ccc4C)CC3)c(C)o2)cc1 | -54.7% | ? | 12.6µM*
CC(=O)Nc1ccc(C(=O)NC(C)(C)C)cc1 | . | 12.9% | .
NC(=O)Nc1cc(-c2cccc(F)c2)sc1C(=O)NC1CCCNC1 (stereo unspecified) | . | -11.9% | .
CCCCC(=O)Oc1ccc2oc(-c3ccc(OC)cc3)cc(=O)c2c1 | 2µM* | 4.4% | 89.0%
CN(C)[C@@H]1CCc2[nH]c3ccc(NC(=O)c4ccc(F)cc4)cc3c2C1 | . | 4.2% | .
Cc1ccccc1C(=O)Nc1nnc(SCc2cc(=O)n3ccccc3n2)s1 | -7.2% | -6.8% | -3.1%
COc1ccc(C(=O)Nc2cc(C(C)C)c(O)c(S(=O)(=O)c3ccc(Cl)cc3)c2C)cc1 | ? | -16.3% | -5.3%
CCOc1ccc(CNC(=O)C2CCCN(c3nn4cc(-c5ccc(F)cc5)nc4s3)C2)cc1 (stereo unspecified) | -62.3% | -3.6% | ?
Cc1ccc2c(c1)N(C(=O)c1ccc(F)cc1)C(C)(C)CC2(C)c1ccccc1 (stereo unspecified) | -28.7% | ? | 28.2µM*
COc1cc(CNC(=O)c2ccc3nc(CCc4ccccc4)oc3c2)cc(OC)c1OC | -11.4% | -14.5% | ?
CCOC(=O)N1CCc2c(sc(NCc3ccc(OC)c(OC)c3OC)c2C(=O)Nc2ccc(OC)cc2OC)C1 | -85.8% | -15.0% | ?
O=C(c1ccc(F)cc1F)N1CCC(c2noc(-c3ccc(S(=O)(=O)N4CCCC4)cc3)n2)CC1 | -2.4% | 0.7% | -7.3%
N#Cc1c(-n2ncnc2-c2ccccc2C(F)(F)F)sc2c1CCCCC2 | -53.0% | -15.1% | 1.12µM*
CCOCc1cc(CN2CCN(c3ccccc3OC)CC2)c(O)c2ncccc12 | -35.9% | ? | 11.2µM*
CC(C)c1ccc(OC(=O)c2cc(-c3ccc(Cl)cc3)on2)cc1 | -16.7% | -3.1% | -15.1%
CCC1CN(C(=O)N2CCC(C(=O)N3CCN(c4cc(C)ccc4C)CC3)CC2)c2ccccc2O1 (stereo unspecified) | -52.9% | -23.1% | ?
Cc1ccc(NC(=O)CN2CCSc3ccc(S(=O)(=O)N4CCCC4)cc32)cc1 | -36.3% | -40.4% | ?
CCOc1ccc(-c2nc(CSCC(=O)N3CCN(c4ccc(F)cc4)CC3)c(C)o2)cc1 | -6.0% | -24.0% | -17.1%
COc1ccc(Cl)cc1Nc1sc(C(=O)c2ccccc2)c(N)c1C(=O)Nc1ccccc1 | -29.1% | -17.5% | 28.2µM*
CCOC(=O)Cc1ccc(NC(=O)n2ncc3cc(Cl)ccc32)cc1 | -91.3% | ? | 0.251µM*
SMILES | HTT-AS act | FH mod | HTT promoter inh
COc1ccc(OC)c(NS(=O)(=O)c2ccc3c(c2)CCCN3C(=O)C2CCC2)c1 | -13.6% | -6.0% | ?
Cc1ccc2nc(NC(=O)c3cc(=O)c4cc(C)c(C)cc4o3)sc2c1 | 0.4% | 2.5% | -12.8%
Cc1ccn2c(Nc3ccccc3C)c(-c3ccccn3)nc2c1 | -45.9% | ? | ?
N#Cc1c(-n2ncnc2-c2ccccc2Cl)sc2c1CCCCC2 | -16.9% | -15.4% | ?
CCOc1cccc2c1OC(c1ccc(F)cc1)C([N+](=O)[O-])=C2 (stereo unspecified) | . | -3.3% | .
O=C1Nc2ccc(I)cc2/C1=C/c1cc(Br)c(O)c(Br)c1 | . | 28.2µM* | .
C/C=C/C(O)C1OC(=O)CC1Nc1ccc(C(=O)O)cc1 (stereo unspecified) | . | 2.3% | .
COc1c(C)cc(NC(=O)c2nn(Cc3ccc(F)cc3)c3c2CN(C(=O)c2ccc[nH]2)C[C@]3(C)C(N)=O)cc1C | . | -13.6%[20.6 µM] | .
COc1ccc2c(c1)CCc1c(C(=O)Nc3c(C)nn(Cc4ccc(C)cc4)c3C)noc1-2 | -46.9% | ? | 22.4µM*
O=C(NCC(c1ccccc1)c1ccccc1)c1nn(-c2ccccc2F)nc1CO | -37.3% | -9.3% | 3.98µM*
COc1ccc(C(=O)OC2C3C=COC(OC4OC(CO)C(O)C(O)C4O)C3C3(CO)OC23)cc1OC (stereo unspecified) | . | 0.4%[53.3 µM] | .
Cc1ccccc1-n1nc(-c2c(-c3ccc(F)cc3)nn3c2NC[C@@H](CO)C3)ccc1=O | . | 0.6% | .

Bioassay records (PubChem BioAssay)
